PfHsp40 yeast = rescue of yeast from PfHsp40 toxicity, primary screen, S. cerevisiae, ATP luminescence. growth rescue, % at 12.5 µM. AID 504582, 2011. hit rate 0.68% among 340,000. S. cerevisiae expressing PfHsp40, growth rescue; in the data active = growth rescue above about 28%, passing the limit was not always enough;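 note: yeast W303a lacking pdr1 and pdr3 grown in galactose medium; growth measured after three days at 30 °C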
Sa RN4220 lethal = growth inhibition of S. aureus RN4220, primary screen, OD600. 16 h. inhibition, % (test concentration not listed). hit rate 0.33% among 330,000. AID 1259311, 2017; in the data active = inhibition above about 85%;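 note: plate controls were untreated cells for no effect and reference antibiotic for full effect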
ugtP null kill = growth inhibition of ugtP-null S. aureus, primary screen, RN4220 ugtP deletion, OD600. 16 h. growth inhibition, % (no concentration beside the values). hit rate 0.54% among 330,000. AID 1259309, 2017; in the data active = growth inhibition above about 68%;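 note: plate controls were untreated wells for no effect and antibiotic for full effect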
Mtb hypoxia inh = PubChem AID 1159583; M. tuberculosis hypoxia-regulated fluorescent reporter, fluorescence; fluorescence inhibition, % (concentration not given with the values); hit rate 0.1% among 300,000; in the data active = fluorescence inhibition mostly above about 23%, no sharp cut-off; inactive = mostly below about 17%
VHR inh abs = VHR1 phosphatase inhibitors, primary screen, biochemical, absorbance, uHTS. Dual specificity protein phosphatase 3 (Homo sapiens), P51452. recombinant VHR phosphatase, pNPP absorbance. inhibition, % at 13.3 µM. hit rate 0.52% among 290,000. AID 1654, 2009; in the data active = inhibition above about 50%
Target sequence (P51452 whole entry, looked up): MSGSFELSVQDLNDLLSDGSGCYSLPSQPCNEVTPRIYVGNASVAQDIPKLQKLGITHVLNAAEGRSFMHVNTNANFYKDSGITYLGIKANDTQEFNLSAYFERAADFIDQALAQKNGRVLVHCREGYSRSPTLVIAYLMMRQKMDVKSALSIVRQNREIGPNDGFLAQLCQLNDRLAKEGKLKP
SSB-PriA inh = inhibitors of Klebsiella pneumoniae PriA binding to SSB C-terminal tail, primary screen, biochemical, AlphaScreen; PriA–SSB C-terminal tail interaction (Klebsiella pneumoniae); AlphaScreen SSBct-PriA binding, biotinylated peptide; inhibition, % at 33 µM; hit rate 0.6% among 430,000; AID 1272365, 2023; in the data active = inhibition mostly above about 37%, no sharp cut-off; inactive = mostly below about 20%;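 note: plate controls were negative control peptide for no effect and reference peptide for full effect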
The depositor's hits bear a star; / = no result given. Compounds with a hit are over-represented: about 1.8% of the library has one in this group of screens.

SMILES	PfHsp40 yeast	Sa RN4220 lethal	ugtP null kill	Mtb hypoxia inh	VHR inh abs	SSB-PriA inh
COc1cccc(C(=O)Nc2ccc3c(c2)N(CCC(C)C)C(=O)C(C)(C)CO3)c1OC	/	/	/	/	/	13
O=C(CCl)Nc1cc(-c2ccccc2)nn1-c1ccccc1	4	0	-15	/	42	-9
Cc1cccc([N+](=O)[O-])c1NC(=O)CN(Cc1ccccc1)Cc1ccccc1	1	1	99*	10	5	6
COc1ccc(OC)c(C(c2c(O)c3ccccc3oc2=O)c2c(C)n(C)n(-c3ccccc3)c2=O)c1 (configuration not stated)	46*	1	2	-1	37	-3
CCn1ccnc1CNC(=O)c1cc(COc2ccc(OC)c3ccccc23)on1	/	/	/	/	/	68*
CC1(C)CC(=O)CC(=NNC(=O)C2CCN(S(=O)(=O)c3cccs3)CC2)C1	/	3	1	1	/	-11
O=C(NN=Cc1cn(-c2ccccc2)nc1-c1cccs1)c1ccc(Cl)cc1	/	-4	-19	-8	/	8
O=C(C(=NN=Cc1ccc(O)c(O)c1O)c1ccccc1)c1ccccc1	/	/	/	/	/	41
c1ccc2nc(N3CCCC3)c(N3CCCC3)nc2c1	-2	-1	13	/	-1	-20
Cn1ccnc1SCC(=O)Nc1ccc(Oc2ccccc2)cc1	1	-15	2	3	21	40*
CC(=O)Nc1ccc(NC(=S)NC(=O)/C=C/c2ccco2)cc1	1	4	86*	-2	14	6
CC(=O)c1ccc(N2CCc3ccccc3C2)c([N+](=O)[O-])c1	1	8	4	11	-14	18
Cn1ccc(C(=O)NN=Cc2cccnc2)n1	/	2	15	15	/	-6
O=C(COc1ccc(Cl)cc1Cl)NC(=S)Nc1ccccc1C(=O)O	/	/	/	/	-4	/
Cc1cccc(CC2SC(=NN=Cc3ccco3)N(c3ccccc3)C2=O)c1 (configuration not stated)	/	4	3	7	/	-1
COc1ccc2nc(NC(=S)N(C)C)sc2c1	99*	3	2	8	16	1
COc1ccccc1NC(=O)NCCn1ccnc1-c1cnccn1	/	/	/	/	/	39
c1ccc(-c2nccc(-c3ccco3)n2)nc1	1	10	4	4	9	72*
CSc1ncc(-c2ccc(C)cc2)n1-c1ccccc1C	/	/	/	/	/	58*
CC1CCN(c2c([N+](=O)[O-])nn(-c3ccc4c(c3)OCCO4)[n+]2[O-])CC1	0	-1	0	-3	-6	40*
CN(CCCC1CCCC1)C(=O)c1cc(COc2ccc(F)c(F)c2)on1	44*	0	-6	6	20	-34
COC(=O)NN=Cc1ccc(-c2ccc(Cl)cc2Cl)o1	/	1	-9	1	/	/
CCOc1ccc(C(=O)NN=Cc2cccc3cccnc23)cc1	/	3	3	/	/	89*
Cc1ccc(S(=O)(=O)N=C(N)Nc2nc(C)c3cc(C)ccc3n2)cc1	/	-4	-6	1	/	-11
COc1cc(CSCc2csc(NC(=O)c3cccs3)n2)cc(OC)c1	/	/	/	/	/	15
SMILES	PfHsp40 yeast	Sa RN4220 lethal	ugtP null kill	Mtb hypoxia inh	VHR inh abs	SSB-PriA inh
O=C(O)c1cc(-n2cccn2)ccn1	/	/	/	/	/	75*
CC/C(=N/NC(=O)c1ccccc1O)c1c(C)[nH]n(-c2ccccc2)c1=O	399*	/	/	/	/	/
COc1ccc(CNC(=O)c2cc3c(=O)n4cccc(C)c4nc3n(CC3CCCO3)c2=N)cc1 (configuration not stated)	0	0	-2	1	16	-9
ON=C1c2ccccc2-c2ccc(Br)cc21	5	/	/	/	/	-11
O=C(Nc1cccc(C(F)(F)F)c1)C1CS(=O)(=O)CN1C(=O)c1ccccc1 (configuration not stated)	/	/	/	/	/	-3
O=C(Nc1nc(-c2ccccn2)cs1)c1ccc(Br)s1	255*	54	34	25	-2	56*
COc1ccc(OC)c(S(=O)(=O)NCCn2ccnc2-c2ncccn2)c1	/	/	/	/	/	91*
Cn1c(COc2ccc3c(c2)OCO3)n[nH]c1=S	/	/	/	/	/	12
O=C(NCc1ccc(F)cc1)c1ccc(N2CCc3ccccc32)c([N+](=O)[O-])c1	3	-3	-6	8	17	74*
Cc1ccc(-n2c(N)cc(=O)nc2SCC(=O)N2CCCc3ccccc32)cc1C	/	/	/	/	/	7
CCc1ccc(S(=O)(=O)Nc2c(NC3CCCCC3)c3ccccc3oc2=O)cc1	0	2	-7	5	57*	0
CC(=O)c1sc(NC(=O)Cc2ccc(F)cc2)nc1C	/	/	/	/	/	4
O=C(Cn1c(=O)oc2ccccc21)N1CCN(c2ccc(N3CCOCC3)nn2)CC1	-2	7	-7	2	54*	-16
O=[N+]([O-])c1cccc(CP(=O)(c2ccccc2)c2ccccc2)c1	1	6	-1	13	/	-18
O=C(Nc1nnc(C2=COCCO2)o1)c1cccc(Br)c1	59*	92*	99*	3	-4	7
CCCCCCCCC#Cc1nc(C)ccc1OC	1	6	37	6	/	-39
Nc1ccc(N2CCCCC2)cc1N1CCCCC1	2	30	-8	/	14	63*
COc1ccc(-c2cc(-c3ccc(Cl)cc3)nc3sc(C(=O)NC[C@H]4CCCO4)c(N)c23)cc1	/	/	/	/	/	-31
Cc1nn(CCC#N)c2nc(-c3ccccc3)cc(C(F)(F)F)c12	1	5	5	/	-24	4
COc1cc(C2(c3ccc(O)c(OC)c3)C(=O)Nc3c(Br)cc(Br)cc32)ccc1O	66*	-12	-16	-1	/	-1
Cc1cc(C)c2c(c1)cc(C)c1nnc(SCC(=O)N3CCCc4ccccc43)n12	0	11	96*	13	10	1
CCC(=O)N1CCc2ccc(NS(=O)(=O)c3ccc(OCC(C)C)cc3)cc2C1	/	/	/	/	/	-4
COc1cc(C2C(=C(O)c3ccc(F)cc3)C(=O)C(=O)N2CCCC(=O)O)ccc1O (configuration not stated)	/	/	/	/	/	-16
COc1ccc2nc(N=Cc3c(C)[nH]n(-c4ccc(C)cc4C)c3=O)sc2c1	/	-3	-1	-4	/	48*
O=C1c2ccccc2-c2cccc(NS(=O)(=O)c3ccc(C(F)(F)F)cc3)c21	-1	97*	97*	6	5	-3
COc1ccc(Cl)cc1C(=O)Nc1c2c(nn1C)CCC2	/	/	/	/	/	8

Screening data (PubChem)
